Data on 17 molecules can be found in PubChem BioAssay (NCATS).

The structures appear in SMILES notation. Several values for one entry are separate records, joined by “and”; a condition that tells them apart may be missing. Equal entries are not always repeated. Records with an inconclusive call do not appear. A number with no mark means an inactive call. Activity calls are given as the source filed them. Calls follow the shape of the dose curve; as a rule, active = well fitted curve in the direction sought with a large enough effect; inconclusive = small, poorly fitted or top-dose-only effect, or another doubt; inactive = no such curve, though single readings can be large; an effect the other way counts as inactive or inconclusive.

Assay [1] can be described thus: Viability qHTS for spleen associated tyrosine kinase inhibitor (SYKi) drug resistant MV4-11 cells (AID 1963824). Also: nearly all actives have a fitted effect of over 35% in size. The settings on record: SYKi-resistant MV4-11 viability, CellTiter-Glo, 72 h; series mostly up to 45 µM. In a few lines:
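SYK-inhibitor-resistant MV4-11 AML cells were seeded at 500 per well onto compound and cultured 72 hours (37 °C, 5% CO2). CellTiter-Glo was then added, and after 10 min at room temperature, luminescence gave viability.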
For orientation: Quantitative high-throughput screening tests each substance at several concentrations.

Assay [2] can be described thus: Quantitative highthroughput screen to assess conditional lethalithy of NOMO1 cells grown in RPMI1640 with untreated serum (RPMI+s) (AID 1963876). Also: nearly all actives have a fitted effect of over 35% in size.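 As to Viability: 100% = DMSO wells and 0% = empty wells without cells.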 As to conditions: NOMO1 AML cells in RPMI+serum, CellTiter-Glo viability, 48 h; series mostly up to 45.8 µM. In a few lines:
(§1)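 Each medium arm—HPLM with 10% dialyzed FBS, or RPMI1640 with 5 mM glucose and 10% untreated or dialyzed FBS—was screened against an 11-point, 3-fold compound titration for 48 h at 37 °C, with CellTiter-Glo luminescence as endpoint.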

The nature of assay [3]: Quantitative highthroughput screen to assess conditional lethalithy of NOMO1 cells grown in RPMI1640 with dialyzed fetal bovine serum (RPMI+ds) (AID 1963877). Also: nearly all actives have a fitted effect of over 30% in size.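 As to Viability: 100% = DMSO control wells and 0% = empty wells.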 The settings on record: NOMO1 in RPMI+dialyzed FBS viability, ATP luminescence, 48 h; series mostly up to 45.8 µM. In a few lines:
as §1

Assay [4] is described as follows: Quantitative highthroughput screen to assess conditional lethalithy of NOMO1 cells grown in Human Plasma-Like Medium with dialyzed fetal bovine serum (HPLM+ds) (AID 1963878). Also: nearly all actives have a fitted effect of over 35% in size.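 As to Viability: 100% = DMSO wells and 0% = empty wells on each plate.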 As to conditions: NOMO1 AML cells in HPLM+ds, CellTiter-Glo viability, 48 h; series mostly up to 45.8 µM. In a few lines:
as §1
For orientation: In ATP-based viability assays light output follows the ATP content of the culture.

Assay [5] in a line: Quantitative highthroughput screen to assess conditional lethalithy of P12 Ichikawa cells grown in Human Plasma-Like Medium with dialyzed fetal bovine serum (HPLM+ds) (AID 1963879). Also: nearly all actives have a fitted effect of over 35% in size. As to conditions: ATP luminescence, 48 h; Potency: viability; series mostly up to 45.8 µM. In a few lines:
as §1

A short description of assay [6]: Quantitative highthroughput screen to assess conditional lethalithy of P12 Ichikawa cells grown in RPMI1640 with dialyzed fetal bovine serum (RPMI+ds) (AID 1963880). Also: nearly all actives have a fitted effect of over 35% in size.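 As to Viability: 100% = DMSO wells and 0% = empty wells on each plate.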 As to conditions: ATP luminescence, 48 h; Potency: P12-Ichikawa viability; series mostly up to 45.8 µM. In a few lines: as §1
Assay [7] is described as follows: Quantitative highthroughput screen to assess conditional lethalithy of P12 Ichikawa cells grown in RPMI1640 with untreated serum (RPMI+s) (AID 1963881). Also: nearly all actives have a fitted effect of over 35% in size.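 As to Viability: 100% = DMSO wells and 0% = empty wells without cells.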 As to conditions: ATP luminescence, 48 h; Potency: viability; series mostly up to 45.8 µM. In a few lines: as §1
Assay [8] in a line: Quantitative highthroughput screen to assess conditional lethalithy of SEM cells grown in Human Plasma-Like Medium with dialyzed fetal bovine serum (HPLM+ds) (AID 1963882). Also: nearly all actives have a fitted effect of over 35% in size. As to conditions: SEM B-ALL cells in HPLM+ds, CellTiter-Glo viability, 48 h; series mostly up to 45.8 µM. In a few lines: as §1
Assay [9] can be described thus: Quantitative highthroughput screen to assess conditional lethalithy of SEM cells grown in RPMI1640 with unreated serum (RPMI+s) (AID 1963883). Also: nearly all actives have a fitted effect of over 35% in size.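 As to Viability: 100% = DMSO wells and 0% = empty wells without cells.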 As to conditions: SEM B-ALL cells, CellTiter-Glo viability, 48 h; series mostly up to 45.8 µM. The method, boiled down:
as §1

Assay [10] can be described thus: Quantitative highthroughput screen to assess conditional lethalithy of SEM cells grown in RPMI1640 with dialyzed fetal bovine serum (RPMI+ds) (AID 1963884). Also: nearly all actives have a fitted effect of over 35% in size.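 As to Viability: 100% = DMSO control wells and 0% = empty wells without cells.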 As to conditions: SEM B-ALL cells, RPMI+dialyzed FBS, CellTiter-Glo viability, 48 h; series mostly up to 45.8 µM. The method, boiled down: as §1
Assay [11] in a line: Cellular viability qHTS for adrenocortical cancer (ACC) cell line SW-13 (AID 1963989). Also: nearly all actives have a fitted effect of over 65% in size.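 As to activity (max response): cells grown in serum-free medium with ITS supplement; % is scaled to controls: 0 for no effect and ±100 for the full control effect.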 The settings on record: SW-13 ACC cells viability, CellTiter-Glo, 48 h; activity (max response): stronger effect = lower value. The method, boiled down: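 Viability was read as CellTiter-Glo luminescence after 48 h compound treatment (up to 46 uM final) of SW-13 cells grown serum-free; titration curves were fit with a four-parameter logistic model to give IC50 and efficacy.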

Assay [12] can be described thus: Cellular viability qHTS for adrenocortical cancer (ACC) cell line NCI-H295R (AID 1963990). Also: nearly all actives have a fitted effect of over 60% in size. The settings on record: CellTiter-Glo ATP luminescence, 48 h; series mostly up to 46.1 µM. In a few lines:
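CellTiter-Glo ATP luminescence, read 48 h after compound addition, measured viability of NCI-H295R adrenocortical cells grown serum-free with ITS. Final concentrations spanned up to 46 uM. Data normalized to DMSO and doxorubicin, fitted for IC50 and maximal response.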
Potency is read from the fitted curve at half-maximal effect.

Regarding `O=C(CCCCC1CCCCC1)N1CCC(c2cnc[nH]2)CC1`, the Potency in [1] is 8.2 µM (active).

With `Nc1nc(N)c2nc(CNc3ccc(C(=O)NC(CCC(=O)O)C(=O)O)cc3)cnc2n1` (centres undefined), in assay [1], the Potency is 0.0148 µM (active). The Potency result in assay [2] was “inactive”.

For the molecule `Cc1ccc(C(=O)Nc2ccc(Oc3cc4cnn(C)c4cc3-c3cn[nH]c3)c(F)c2)c(=O)n1-c1ccc(F)cc1`, the Potency in assay [1] is 0.0047 µM (active); in assay [2], 8.31 µM (active); in assay [3], 9.33 µM (active); in assay [4], 7.41 µM (active); in assay [5], 6.6 µM (active); in assay [6], 7.41 µM (active). In addition, the Potency was 6.6 µM (active) in [7], 0.295 µM (active) in assay [8], 0.467 µM (active) in assay [9] and 0.234 µM (active) in assay [10]. The activity (max response) in [11] is -20.9%.

For `COCCOc1nc(-c2ccc(Cl)c(Cl)c2)n(-c2ccc(NC(=O)CCl)cc2)n1`, the Potency was 1.48 µM (active) in assay [1], 4.47 µM (active) in assay [11] and 0.199 µM (active) in assay [12]. Moreover, the Potency result in assay [2], in [3], in [4], in assay [5], in assay [6] and in assay [7] was “inactive” in each case. In [8], the Potency result is “inactive”.

On to `CC[C@H](C=C[C@@H](C)[C@H]1CC[C@H]2[C@@H]3CC=C4C[C@@H](O)CC[C@]4(C)[C@@H]3CC[C@]12C)C(C)C`, for which the Potency result in assay [1], in assay [2], in [3], in [5], in assay [6] and in [7] was “inactive” throughout. Also, the Potency entry in assay [8], in [10] and in assay [12] was “inactive” in each case. For the same molecule, the Potency in [4] is 7.24 µM (active). The activity (max response) in [11] is 10.2%.

Take `C[C@@H]1C(=O)O[C@H]2CC34[C@H]5C[C@@H](C(C)(C)C)C36[C@H](OC(=O)[C@@H]6O)O[C@@]4(C(=O)O5)[C@]21O` (some centres undefined): the Potency result in [1], in assay [2], in [3], in [4], in assay [5] and in assay [6] was “inactive” in each case. Moreover, the Potency entry in [7], in assay [9] and in [10] was “inactive” in each case. Further, the activity (max response) in assay [11] was -23.3%.

Turning to `Nc1nccc(-c2ccc3noc(-c4ccc(Cl)cc4)c3c2)n1`, in assay [1], the Potency was 8.33 µM (active). For the same molecule, the Potency entry in [2], in assay [3], in assay [4], in assay [5], in [6] and in assay [7] was “inactive” each time. In addition, the Potency entry in assay [8], in assay [9], in assay [10] and in assay [12] was “inactive” each time. Further, the activity (max response) in assay [11] is -6.01%.

For `COc1ccc2c(c1OC)C(=O)OC2[C@H]1c2c(cc3c(c2OC)OCO3)CCN1C` (some centres undefined), the Potency in [1] is 23.5 µM (active); in assay [2], 0.296 µM (active); in assay [3] it was 0.332 µM (active); in [4] it was 0.148 µM (active); in assay [5], 0.469 µM (active); in [6] it was 0.59 µM (active). Besides, the Potency was 0.418 µM (active) in assay [7]; 0.235 µM (active) in assay [8]; 0.118 µM (active) in assay [9]; 0.187 µM (active) in [10]; 22.4 µM (active) in [11]; 25.1 µM (active) in assay [12].

Take `Cc1ccccc1C(=O)Nc1ccc(C(=O)N2CCCC(O)c3cc(Cl)ccc32)c(C)c1` (centres undefined): the Potency in assay [1] was 20.9 µM (active); in assay [12], 16.4 µM (active). Further, the Potency result in assay [2], in assay [3], in assay [4], in [5], in assay [6] and in assay [7] was “inactive” throughout. Moreover, the Potency entry in [8], in assay [9] and in assay [10] was “inactive” in each case.

For `Nc1nc(-c2nn(Cc3ccccc3F)c3ncccc23)nc(N)c1N1CCOCC1`, the Potency entry in [1], in [2], in [3], in assay [4], in assay [5] and in [6] was “inactive” in each case. Moreover, the Potency result in assay [7], in assay [8], in assay [9], in [10] and in assay [12] was “inactive” in each case. Moreover, in [11], the activity (max response) is 8.84%.

On to `CC(C)(O)CCc1ccc(OCc2cc(-c3cccc(OC(F)F)c3)c3ncccc3c2)cc1`, for which the results for the Potency in assay [1] and in assay [12] were 16.6 µM (active) and 25.1 µM (active), respectively. Besides, the Potency result in assay [2], in assay [3], in [4], in assay [5], in [6] and in [7] was “inactive” throughout. Besides, the Potency result in [8] and in assay [10] was “inactive” in each case.

As to `Cc1c(NC(=O)c2ccc(C(C)(C)C)cc2)cccc1-c1cn(C)c(=O)c(Nc2ccc(C(=O)N3CCOCC3)cc2)n1`, the Potency in [1] was 11.4 µM (active) and 16.6 µM (active). Further, the Potency entry in assay [2], in assay [3], in [4], in assay [5], in assay [6] and in [7] was “inactive” in each case. In addition, the Potency result in [8], in [9], in assay [10] and in assay [12] was “inactive” each time. Further, the activity (max response) in assay [11] is -3.65%.

Take `CCCCc1ccc(NS(=O)(=O)c2ccc(C)c(C(=O)N3CCN(c4cccc(C)c4C)CC3)c2)cc1`: the Potency in assay [1] is 42.8 µM (active); in assay [12], 44.7 µM (active). Besides, the Potency entry in assay [2], in assay [3], in [4], in [5], in [6] and in [7] was “inactive” in each case. Further, the Potency entry in [9] and in [10] was “inactive” each time.

Take `Nc1ncnc2ccccc12`: the Potency result in assay [1], in [2], in [3], in [4], in assay [5] and in [6] was “inactive” in each case. In addition, the Potency entry in assay [7], in assay [9], in assay [10] and in assay [12] was “inactive” each time. Moreover, the activity (max response) in [11] was 12%.

Turning to `O=C(O)c1nc(=O)[nH]c(=O)[nH]1`, the Potency entry in assay [1], in [2], in assay [3], in assay [4], in assay [5] and in [6] was “inactive” in each case. For the same molecule, the Potency entry in assay [7], in [8], in assay [9], in assay [10] and in assay [12] was “inactive” in each case. For the same molecule, the activity (max response) in assay [11] is -18%.

In the case of `CC(C)[C@H](O)C(=O)N[C@@H](C)C(=O)N[C@@H]1C(=O)N(C)CCc2ccccc21`, the Potency entry in assay [1], in assay [2], in assay [3], in assay [4], in [5] and in assay [6] was “inactive” throughout. Further, the Potency result in [7], in assay [8], in assay [9] and in assay [12] was “inactive” in each case. In addition, the activity (max response) in [11] is 8.71%.

For `CC(C)Oc1ccc2c(=O)c(-c3ccccc3)coc2c1`, the Potency in assay [1] was 10.6 µM (active). Also, the Potency entry in [2], in assay [3], in [4], in assay [5], in assay [6] and in assay [7] was “inactive” in each case. Also, the Potency entry in assay [8], in [9] and in assay [12] was “inactive” in each case. Moreover, the activity (max response) in assay [11] is -5.36% and 3.78%.
